# PubChem BioAssay AID1259418 (Broad Institute, 2018)
# Hit rate of the full screen: of about 3,400 compounds, about 840 (25%) were called active. Not shown: some 11% with an inconclusive outcome.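 The calls were made as follows: active = fitted half-maximal concentration of signal decrease at or below twice the sample's top tested concentration; inconclusive = flat curve between -70 and -30 percent, or poor fit; inactive = flat within 30 percent, signal rise, or potency above limit.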 A selection follows. Results with a measured potency or affinity are listed apart.
# Assay: T. gondii growth inhibition with IFN-gamma, dose response, cell-based, ME49Luc, HeLa, luciferase, 72 h (AID 1259418)
# Conditions: T. gondii ME49Luc in IFN-y HeLa, hits give low values, -100% = high-dose IFN-γ control wells; at 19.5 µM unless noted
row,Structure (SMILES),max activity
1,CCOc1ccc(-c2nc(CN3CCN(C(=O)Nc4ccccc4C(F)(F)F)CC3)c(C)o2)cc1,13.7% [at 2.6 µM] (inactive)
2,O=C(NCCc1csc(-c2ccccc2)n1)C1CCN(C(=O)COc2ccccc2)CC1,-18.1% [at 0.68 µM] (inactive)
3,O=C(O)c1ccc(NC(=NCCc2ccccc2)N2CCN(c3ncnc4ccccc34)CC2)cc1,6.72% (inactive)
4,COc1ccc(NC(=O)Nc2ccc(-c3nc(-c4ccccc4)co3)cc2)cc1,-14% [at 0.68 µM] (inactive)
5,COc1ccccc1N(Cc1nc(-c2cccc(OC)c2OC)oc1C)S(=O)(=O)c1ccccc1,3.95% (inactive)
6,CCOc1ccccc1-c1nc(CN(c2ccccc2)S(=O)(=O)c2ccccc2)c(C)o1,15.6% (inactive)
7,CCOc1ccccc1-c1nc(CN(c2ccccc2OC)S(=O)(=O)c2ccc(C)cc2)c(C)o1,-6.32% (inactive)
8,COc1ccc(-c2nc(Cn3nnc(-c4nc(-c5ccccc5)no4)c3C)c(C)o2)cc1,11% [at 0.16 µM] (inactive)
9,Cc1ccc(NC(=O)Nc2ccc(-c3nc(-c4ccccc4)co3)cc2)cc1C,24.4% (inactive)
10,Cc1cc(-n2nnc(C(=O)N3CCC(N4CCCCC4)CC3)c2-c2ccncc2)ccc1F,-34.1% (inactive)
11,Cc1ccccc1C(=O)N1CCC2(CC1)Nc1cc(F)ccc1-n1cccc12,-6.16% [at 1.35 µM] (inactive)
12,COc1ccc(OCC(=O)N2CCC3(CC2)Nc2ccc(C)c(C)c2-n2cccc23)cc1,-9.59% [at 2.6 µM] (inactive)
13,CCOC(=O)C1CCCN(c2nc(-c3ccc(Cl)cc3)nc3ccccc23)C1 (stereo not given),5.87% [at 0.35 µM] (inactive)
14,Cc1noc(C)c1S(=O)(=O)N1CSC[C@@H]1C(=O)NCCc1csc(-c2ccccc2)n1,13.2% [at 1.35 µM] (inactive)
15,Cc1cccc(NC(=O)Nc2ccc(-c3nc(-c4ccc(C)cc4C)co3)cc2)c1,-13.9% [at 0.16 µM] (inactive)
16,COc1ccccc1-c1noc(-c2nnn(Cc3nc(-c4cccc(Cl)c4)oc3C)c2C)n1,9.3% [at 0.16 µM] (inactive)
17,CCc1nc(OCC(=O)Nc2ccccc2C(F)(F)F)c2ccccc2n1,15.4% [at 2.6 µM] (inactive)
18,Cc1ccc(-c2coc(-c3ccc(NC(=O)NCc4ccccc4)cc3)n2)c(C)c1,5.28% [at 0.16 µM] (inactive)
19,COc1ccc(-c2nc(Cn3nnc(-c4nc(-c5ccccn5)no4)c3C)c(C)o2)cc1,-5.61% [at 10 µM] (inactive)
20,COc1ccccc1-c1nc(C)c(-c2ccc(SCc3ccccc3)nn2)s1,-5.61% [at 0.68 µM] (inactive)
